An excerpt weighted towards active compounds, which were near 19% of everything screened.
HT1080 IDH1KD tx: toxicity to HT-1080 IDH1 knockdown cells (counter line); HT-1080 IDH1 knockdown viability, ATP luminescence, 48 h; Potency, µM (doses to about 46.1 µM), for inactives: at the top dose activity, negative = toxicity, usual class: cytotoxic; hit rate 2% among 360,000;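 note: potency is the fitted concentration of half-maximal effect; 0% = DMSO wells and -100% = cell-free medium wells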
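After a 2 h attachment period, IDH1KD HT-1080 cells took pin-transferred compound for 48 h at 37 °C; ATP-based luminescence after 10 min room-temperature reagent incubation reported viability.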
IL1B secr inh: inhibitors of inflammasome signaling (IL-1 beta secretion). THP-1 LPS/ATP IL-1B secretion, AlphaLISA, 16 h; hits give low values. hit rate 4.7% among 360,000. activity change, % at 57.5 µM; in the data active = activity change below about -50%; inconclusive = mostly about -30% to -49%
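THP-1 cells pretreated 1 hr with compounds (up to 57.5 uM final), then stimulated with LPS (250 ng/mL final) plus ATP (1.25 mM final); secreted IL-1B measured by AlphaLISA after 16 hr, decreased signal indicating inhibition.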
TDP1 cell noCPT: qHTS for Inhibitors of human tyrosyl-DNA phosphodiesterase 1 (TDP1): qHTS in cells in absence of CPT. AID 686978, 2013. Potency, µM (doses to about 46.2 µM), without a hit: top-dose activity change, negative = growth inhibition, usual class: inhibitors. DT40 Tdp1-/- hTDP1 cells, no CPT, ATP luminescence, 48 h. hit rate 15% among 420,000; note: potency is the fitted concentration of half-maximal effect; nearly all actives have a fitted effect of over 55% in size
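Stably hTDP1-transfected Tdp1-null chicken DT40 cells were treated with library compounds minus camptothecin and grown for at least 48 hr at 37 °C, after which cellular ATP was quantified by luminescence.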
HT1080-NT tox: kills 2HG-producing HT-1080-NT fibrosarcoma cells. HT-1080-NT fibrosarcoma viability, CellTiter-Glo ATP luminescence, 48 h. Potency, µM (titrated, usually from 46.1 µM), inactives show top-dose activity, negative = less viability, most hits filed as cytotoxic. hit rate 1.6% among 360,000;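 note: NT is the 2HG producing partner of a matched IDH1 knockdown line; potency is the fitted concentration of half-maximal effect; 0% = DMSO-treated cells and -100% = media-only wells without cells; nearly all actives have a fitted effect of over 55% in size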
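Fibrosarcoma NT cells, 750 per well in 5% FBS RPMI, were exposed to compound for 48 hours. Viability: CellTiter-Glo luminescence.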
uPA surface inh: blocks generation of uPA at the cell surface | hit rate 0.31% among 330,000 | cell surface uPA generation assay, qHTS | Potency, µM (top dose mostly 38.3 µM), for inactives: top-dose activity change, negative = inhibition, actives largely listed as inhibitors; active = well fitted inhibition curve with a large enough effect; inconclusive = small, poorly fitted or top-dose-only effect; inactive = no such curve, though single readings can be large or run the other way; tested in mouse RAW 264.7 cells; note: potency is the fitted concentration of half-maximal effect; nearly all actives have a fitted effect of over 55% in size
TDP1 cell CPT: DT40-hTDP1 cell growth loss with CPT | chicken DT40 Tdp1-/-;hTDP1 cells + 20 nM CPT, ATP luminescence, 48 h | Potency, µM (series often up to 46.2 µM), without a hit: at the highest dose activity change, negative = growth inhibition, actives largely listed as inhibitors | hit rate 12% among 420,000 | AID 686979; note: potency is the fitted concentration of half-maximal effect; nearly all actives have a fitted effect of over 55% in size
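Chicken DT40 Tdp1-/- cells complemented with human TDP1, 400 cells/well, exposed to compounds plus 20 nM camptothecin for at least 48 h at 37 C; viability read as ATP content by CellTiter-Glo luminescence.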
* = called active by the depositor; [ ] = another dose, or the depositor's remark. Unless noted, calls come from the whole dose curve; as a rule, active = well fitted curve in the direction sought with a large enough effect; inconclusive = small, poorly fitted or top-dose-only effect, or another doubt; inactive = no such curve, though single readings can be large; an effect the other way counts as inactive or inconclusive. Unless noted, % is set by controls: 0 for no effect and ±100 for the full control effect.

How did Fc1ccc(NC(=S)NN=C2CCCCCC2)cc1 do in these assays?
HT1080 IDH1KD tx: 10µM*; IL1B secr inh: 3; TDP1 cell noCPT: inconclusive; HT1080-NT tox: 8.9µM*; uPA surface inh: 8%; TDP1 cell CPT: inconclusive

How did O=C(CNc1cccc(Cl)c1)NNC(=S)NCc1ccccc1 do in these assays?
HT1080 IDH1KD tx: -12%; IL1B secr inh: -12; TDP1 cell noCPT: 23µM*; HT1080-NT tox: -21%; uPA surface inh: 2%; TDP1 cell CPT: inconclusive

Results for CCO[C@H]1OC(C(=O)N2CCN(Cc3ccc4c(c3)OCO4)CC2)=C[C@@H](c2cn(C(C)=O)c3ccccc23)[C@@H]1CCCO ?
HT1080 IDH1KD tx: -5%; IL1B secr inh: inconclusive; TDP1 cell noCPT: inconclusive; HT1080-NT tox: -4%; uPA surface inh: -7%; TDP1 cell CPT: inconclusive

What do the screens show for `COc1ccc(CCNC(=O)Nc2ccc3nc([C@@H]4O[C@H](CO)[C@@H](O)[C@H](O)[C@H]4O)[nH]c3c2)cc1Br`?
HT1080 IDH1KD tx: inconclusive; IL1B secr inh: 49; TDP1 cell noCPT: 0%; HT1080-NT tox: 20%; TDP1 cell CPT: -12%

How did O=S(=O)(NCc1ccccc1Cl)c1ccc(N2CCCCS2(=O)=O)cc1 do in these assays?
TDP1 cell noCPT: 21µM*; TDP1 cell CPT: 16µM*

Results for C/C(=N\NC(=O)c1ccccc1O)c1cccs1 ?
HT1080 IDH1KD tx: inconclusive; IL1B secr inh: 5; TDP1 cell noCPT: 23µM*; HT1080-NT tox: inconclusive; uPA surface inh: -12%; TDP1 cell CPT: -12%

How did Cc1nc2cc(C(F)(F)F)ccc2n1C1CCN(CC(=O)NC(C)(C)C)CC1 do in these assays?
HT1080 IDH1KD tx: 2%; IL1B secr inh: -4; TDP1 cell noCPT: inconclusive; HT1080-NT tox: 6%; uPA surface inh: 2%; TDP1 cell CPT: 18µM*

What do the screens show for `C=CCOc1ccccc1CN1CCC(Oc2ccc(C(=O)N3CCCCC3)cc2)CC1`?
HT1080 IDH1KD tx: -4%; IL1B secr inh: 0; TDP1 cell noCPT: 21µM*; HT1080-NT tox: -3%; uPA surface inh: inconclusive; TDP1 cell CPT: inconclusive

What do the screens show for `COc1ccc(C2NC(=O)N(C)C3=C2C(=O)N(c2cccc(C(=O)O)c2)C3)cc1` (stereo not drawn)?
TDP1 cell noCPT: -5%; TDP1 cell CPT: -13%

How did CCN(CC)S(=O)(=O)c1ccc2c(c1)C(=NO)c1cc(S(=O)(=O)N(CC)CC)ccc1-2 do in these assays?
HT1080 IDH1KD tx: 7.3µM*; IL1B secr inh: -23; TDP1 cell noCPT: 2.3µM*; HT1080-NT tox: 18µM*; uPA surface inh: -13%; TDP1 cell CPT: 2.3µM*

Results for COc1ccc([C@H]2N[C@]3(CCCN(Cc4ccco4)C3=O)[C@H]3C(=O)N(Cc4ccccc4)C(=O)[C@@H]23)cc1 ?
HT1080 IDH1KD tx: 2%; IL1B secr inh: -15; TDP1 cell noCPT: -13%; HT1080-NT tox: 11%; TDP1 cell CPT: 3%

How did CCN(CC(=O)Nc1ccc(N2CCOCC2)cc1)C(=O)c1ccc(C(F)(F)F)cc1 do in these assays?
HT1080 IDH1KD tx: 19%; IL1B secr inh: -57*; TDP1 cell noCPT: -14%; HT1080-NT tox: inconclusive; uPA surface inh: -3%; TDP1 cell CPT: -9%

How did O=S(=O)(Nc1cccc(-c2ccc(N3CCOCC3)nn2)c1)c1cc(Cl)ccc1Cl do in these assays?
HT1080 IDH1KD tx: -21%; IL1B secr inh: 16; TDP1 cell noCPT: inconclusive; HT1080-NT tox: -19%; uPA surface inh: -6%; TDP1 cell CPT: -4%

What do the screens show for `O=C(N/N=C/c1sc(N2CCOCC2)nc1-c1ccccc1)c1cccc(S(=O)(=O)N2CCOCC2)c1`?
HT1080 IDH1KD tx: inconclusive; IL1B secr inh: 193; TDP1 cell noCPT: 4.6µM*; HT1080-NT tox: 3.7µM*; uPA surface inh: inconclusive; TDP1 cell CPT: 4.6µM*

How did CC(=O)c1cc(-c2ccccc2)n(CC(=O)N2CCN(C3CCCC3)CC2)c1C do in these assays?
HT1080 IDH1KD tx: -2%; IL1B secr inh: -15; TDP1 cell noCPT: 23µM*; HT1080-NT tox: 5%; uPA surface inh: 0%; TDP1 cell CPT: inconclusive

Results for COc1ccc(-c2c3c(=O)n(C)c(=O)n(C)c3c3c(-c4ccc(C)cc4)nc4ccccc4n23)cc1 ?
TDP1 cell noCPT: -23%; TDP1 cell CPT: -12%

What do the screens show for `Cc1cc(NC(=O)Nc2ccccc2F)ccc1Br`?
HT1080 IDH1KD tx: -27%; IL1B secr inh: -50*; TDP1 cell noCPT: inconclusive; HT1080-NT tox: -30%; uPA surface inh: -8%; TDP1 cell CPT: inconclusive

Results for COC(=O)C1=C(C)N(Cc2ccccc2)C(=NCCc2c[nH]c3ccccc23)N[C@H]1c1cccc(C(F)(F)F)c1 ?
HT1080 IDH1KD tx: -19%; IL1B secr inh: -50*; TDP1 cell noCPT: 16µM*; HT1080-NT tox: -28%; uPA surface inh: -26%; TDP1 cell CPT: inconclusive

How did CC(=O)Nc1ccc(-c2ccnc3c2CC(C)(C(=O)NCc2ccc(N(C)C)cc2)O3)cc1 (stereo not drawn) do in these assays?
HT1080 IDH1KD tx: -47%; IL1B secr inh: inconclusive; TDP1 cell noCPT: inconclusive; HT1080-NT tox: inconclusive; TDP1 cell CPT: inconclusive

How did O=C(Nc1cccnc1)c1ccc(COc2ccccc2Br)cc1 do in these assays?
HT1080 IDH1KD tx: inconclusive; IL1B secr inh: -67*; TDP1 cell noCPT: inconclusive; HT1080-NT tox: inconclusive; uPA surface inh: -13%; TDP1 cell CPT: inconclusive

How did COC(=O)c1ccc(OCCN2CCCCCC2)cc1 do in these assays?
HT1080 IDH1KD tx: 20%; IL1B secr inh: 28; TDP1 cell noCPT: 0%; HT1080-NT tox: 18%; uPA surface inh: 2%; TDP1 cell CPT: 23%

How did Cc1nn2c(=O)cc(COC(=O)c3ccc(NC(=O)COc4ccccc4F)cc3)nc2s1 do in these assays?
TDP1 cell noCPT: 5.2µM*; TDP1 cell CPT: 5.8µM*

What do the screens show for `O=C(CN(C1CCCCC1)C1CCCCC1)N1CCc2ccccc2C1`?
HT1080 IDH1KD tx: inconclusive; IL1B secr inh: -99*; TDP1 cell noCPT: 16µM*; HT1080-NT tox: inconclusive; uPA surface inh: 11%; TDP1 cell CPT: inconclusive

What do the screens show for `COc1ccc(N2C(=O)C(OC(C)=O)C2c2ccc(C)cc2)cc1` (stereo not drawn)?
HT1080 IDH1KD tx: 16%; IL1B secr inh: 27; TDP1 cell noCPT: inconclusive; HT1080-NT tox: 4%; uPA surface inh: 3%; TDP1 cell CPT: -4%

How did COc1ccc(Nc2nc(N)c3cc(OC)c(OC)cc3n2)cc1 do in these assays?
TDP1 cell noCPT: 18µM*; TDP1 cell CPT: inconclusive

What do the screens show for `COc1ccc(NC(=O)c2cc(-c3ccc4c(c3)OCO4)on2)cc1OC`?
HT1080 IDH1KD tx: 7%; IL1B secr inh: 6; TDP1 cell noCPT: 7%; HT1080-NT tox: 1%; uPA surface inh: 12%; TDP1 cell CPT: -4%

What do the screens show for `CC(C)C1COc2cc3oc(=O)ccc3cc2O1` (stereo not drawn)?
TDP1 cell noCPT: -10%; TDP1 cell CPT: -8%

Screening results as filed in PubChem.
